Data: PubChem BioAssay AID504861 (Broad Institute, 2011)
About 290 (24%) of roughly 1,200 compounds were called active. Another 3% or so got no clear call; they are omitted.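 Rule for the calls: active = compounds lowering cell viability signal with fitted half-maximal concentration at most ten times their highest tested concentration; inconclusive = flat fit with 30 to 70% signal loss, or poor fit; inactive = the rest.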 These entries were drawn from the full list. Results with a measured potency or affinity are listed apart.

Experiment: cytotoxicity in HEK293T cells – cell-based, CellTiter-Glo luminescence, cherry-picks, cytotoxicity control for LMP1 NF-kB inhibitor project, dose response (AID 504861)
Conditions: HEK293T viability, CellTiter-Glo ATP luminescence, 48 h; series mostly up to 26 µM; activity change, negative = cytotoxicity: at the top concentration

| SMILES | activity change, negative = cytotoxicity |
| --- | --- |
| CCOC(=O)Nc1ccc2c(c1)N(C(=O)CN(C)C)c1ccccc1CC2 | 8.4% (inactive) |
| CCOCCCNC(=O)CN1C(=O)/C(=C\c2ccc(C)cc2)Sc2ccccc21 | 1.27% (inactive) |
| CCN(c1ccccc1)S(=O)(=O)c1ccc(Cl)c(NC(=O)Nc2ccc(Cl)cc2C#N)c1 | 0.681% (inactive) |
| COc1ccc(-c2csc3ncnc(NCCO)c23)cc1 | -5.42% (inactive) |
| COC(=O)c1cc2n(n1)CCN(Cc1ccccc1Cl)C2=O | 20.5% (inactive) |
| CC1CN(c2cc(=O)n(-c3ccccc3)c(=O)[nH]2)CC(C)O1 (stereo not given) | 5.49% (inactive) |
| Cc1nn(-c2ccccc2)c(Cl)c1C(=O)N1CCN(c2ncnc3c2cnn3-c2ccccc2)CC1 | -6.98% (inactive) |
| CCc1cc2c(Sc3nc4ccccc4s3)ncnc2s1 | 3.61% (inactive) |
| CC1(C)Cc2c(ccc3ccccc23)/C(=C/C(=O)N2CCCCC2)N1 | -4.53% (inactive) |
| COc1ccc2cc(-c3cc(C(=O)O)c4ccccc4n3)ccc2c1 | -2.9% (inactive) |
| COc1ccc(NC(=O)NCCN2CCc3ccccc3C2)cc1 | 12.1% (inactive) |
| Cc1cc2cc(CN(Cc3ccco3)S(=O)(=O)c3c(C)ccc4nsnc34)c(=O)[nH]c2cc1C | 5.72% (inactive) |
| CCCN(CC)c1ncnc2[nH]ncc12 | 6.36% (inactive) |
| COc1ccc(/C=N/Nc2cc(OC)ncn2)cc1 | -6.09% (inactive) |
| CN(C)c1ccc(C=Cc2ccnc3c(O)cccc23)cc1 | 7.55% (inactive) |
| COc1ccc(CC(C)NCC(O)c2ccc(O)c(NC=O)c2)cc1 (stereo not given) | 9.09% (inactive) |
| COc1ccc(-n2c(SCC(=O)Nc3ccc4c(c3)OCO4)nc3c(c2=O)SCC3)cc1 | 14.8% (inactive) |
| CCOCCCn1cnc2c3cc(F)ccc3n(C)c2c1=O | 4.26% (inactive) |
| CC(C)(C)n1nc(-c2ccc(Cl)cc2)c2c(N)ncnc21 | 5.92% (inactive) |
| CCc1ccc(/C=C2\SC(=S)N(CCCC(=O)NC3=NCCS3)C2=O)cc1 | 4.7% (inactive) |
| CCOc1cc(/C=C2/C(=N)N3N=C(CC)SC3=NC2=O)ccc1OC(=O)c1ccco1 | 1.86% (inactive) |
| COc1ccc(-c2cc(C(=O)N3CCCC3)no2)cc1 | -9.67% (inactive) |

| SMILES | activity change, negative = cytotoxicity |
| --- | --- |
| O=Cc1ccc(-c2cccs2)s1 | 2.5% (inactive) |
| COC(=O)c1ccc(CSc2nc3c(c(=O)n2-c2ccc(C)cc2)SCC3)o1 | 0.495% (inactive) |
| Cc1ccc(-n2cc(C(=O)c3ccccc3O)cn2)cc1 | 1.39% (inactive) |
| COc1ccc(C(=O)N=c2nc3ccccn3s2)cc1 | 0.856% (inactive) |
| CC(=O)c1cc(C(=O)Nc2ccc(C(=O)O)cc2)oc1C | 6.62% (inactive) |
| COc1ccc(NC(=O)/C(C#N)=C/c2cc(C)n(-c3ccc(N4CCOCC4)c([N+](=O)[O-])c3)c2C)cc1 | 12.6% (inactive) |
| CCOC(=O)c1c(CSc2nc(C)cc(C)c2C#N)n(C)c2cc(Br)c(OC(C)=O)cc12 | 7.63% (inactive) |
| CCOc1ccc(Nc2ncnc3ccc([N+](=O)[O-])cc23)cc1 | 0.16% (inactive) |
| Cc1nc(SCC(=O)c2cccc([N+](=O)[O-])c2)n[nH]1 | 6.82% (inactive) |
| CC(NC(=O)CNC(=O)OCc1ccccc1)C(=O)N1CC(O)CC1C(=O)OCc1ccccc1 (stereo not given) | 3.26% (inactive) |
| CC(C)(C)OC(=O)N1Cc2ccccc2C[C@H]1C(=O)NCC(=O)Nc1ccc2c(c1)OCCO2 | 1.18% (inactive) |
| COc1ccc(-n2cnc3c(cnn3CCC#N)c2=N)cc1 | 1.49% (inactive) |
| Cc1ccn2c(c1)nc(=S)n2C(=O)c1ccccc1 | 4.84% (inactive) |
| COc1ccc(NC(=O)c2cc3c(CO)cnc(C)c3oc2=Nc2cccc(F)c2)c(OC)c1 | 5.36% (inactive) |
| N#Cc1c(Nc2ccccc2)sc(C(=O)c2ccc(F)cc2)c1N | -4.44% (inactive) |
| C=CCn1c(SCc2csc(C)n2)nc2sc3c(c2c1=O)CCCC3 | 0.035% (inactive) |
| CCn1c2ccccc2c2cc(/C=N/n3cn[nH]c3=S)ccc21 | -7.9% (inactive) |
| O=C1CC(c2cccs2)Cc2nc(NC(=O)C3CC3)ncc21 (stereo not given) | 5.6% (inactive) |
| CC(=O)O[C@]1(C(C)=O)CC[C@H]2[C@@H]3C=C(C)C4=CC(=O)CC[C@@H]4[C@H]3CC[C@@]21C | 3.47% (inactive) |
| Cc1ccc(-c2cc(C(=O)N/N=C/C=C/c3ccco3)c3ccccc3n2)cc1C | 6.86% (inactive) |
| Cc1ccc(C(=O)NCC(=O)N(C)Cc2cccc(F)c2)s1 | 9.7% (inactive) |
| Cn1cccc1/C=N/n1c(-c2ccc(Cl)cc2Cl)n[nH]c1=S | 20.7% (inactive) |

| SMILES | activity change, negative = cytotoxicity |
| --- | --- |
| CCn1nnc2cc(C(=O)NCCc3ccccc3F)ccc21 | 4.03% (inactive) |
| O=C(Nc1cccc(C(=O)O)c1)Nc1ccccc1Cl | -4.79% (inactive) |
| O=C(NCCc1cn2ccccc2n1)C1CCCCC1 | 2.71% (inactive) |
| Cc1ccc(C)c(Cn2c(O)c(N=NC(=S)Nc3ccccc3F)c3ccccc32)c1 | 4.62% (inactive) |
| N#CC1=C(N)C(C#N)(C#N)C(c2cccnc2)C2CC(c3ccccc3)CC=C12 (stereo not given) | -9.23% (inactive) |
| Cc1nc(C)n(C(C)CNC(=O)c2ccco2)n1 (stereo not given) | 20.6% (inactive) |
| O=C(O)c1ccccc1Nc1cccc(OCc2ccc3ccccc3n2)c1 | 2.93% (inactive) |
| CCCC(=O)NCCCc1nc2ccccc2n1C | 4.83% (inactive) |
| O=C(O)c1cc(=O)c2c(OCC(O)COc3cccc4oc(C(=O)O)cc(=O)c34)cccc2o1 | 2.34% (inactive) |
| COc1ccc(-n2c(C)c([N+](=O)[O-])c3ccc(O)c(CN(C)C)c32)cc1 | -4.24% (inactive) |
| COc1ccc(Cl)cc1NC(=O)CN(C)S(=O)(=O)c1cccs1 | 0.878% (inactive) |
| OCCN(CCO)CC(O)COCCC12CC3CC(CC(C3)C1)C2 (stereo not given) | 6.07% (inactive) |
| O=C(Nc1ccc2c(c1)nc1n2CCSC1)c1ccco1 | 1.58% (inactive) |
| Cc1ccc(/C=C/c2nc3ccccc3c(=O)[nH]2)cc1 | 11.4% (inactive) |
| CCn1c(/C=C/c2ccc([N+](=O)[O-])o2)nc2ccccc2c1=O | -4.54% (inactive) |
| COc1ccccc1-c1ccccc1C1=CC(=O)CC(C)(C)C1=O | -7.07% (inactive) |
| COc1ccc(/C=C2\N=C(C)OC2=O)cc1[N+](=O)[O-] | 17% (inactive) |
| Brc1cccc(-c2cnco2)c1 | 4.42% (inactive) |
| O=c1[nH]c(=O)n([C@H]2C[C@H](O)[C@@H](CO)O2)cc1C(F)(F)F | -5.32% (inactive) |
| O=c1c2c(nc3c(-c4cccc(Br)c4)c[nH]n13)CCCC2 | 5.69% (inactive) |
| CC(C)C(=O)Nc1ccc(C(=O)N/N=C/c2cc(Br)cc(Br)c2O)cc1 | 4.48% (inactive) |
| Clc1ccc(-c2cn3nc4c(nc3n2)CCCC4)cc1 | 10.1% (inactive) |

| SMILES | activity change, negative = cytotoxicity |
| --- | --- |
| COc1ccc(NC(=O)C2CCCN(S(=O)(=O)c3cccc4nonc34)C2)c(OC)c1 (stereo not given) | 2% (inactive) |
| CC(=O)Nc1ccc(C=NNc2nnc(NN=Cc3ccc(NC(C)=O)cc3)c3ccccc23)cc1 | 6.7% (inactive) |
| COc1ccc(N2C(=O)CC(Sc3nnc(-c4ccccc4)o3)C2=O)cc1 (stereo not given) | 4.02% (inactive) |
| Cc1cccc(NC(=O)Nc2c(C)n(C)n(-c3ccccc3)c2=O)c1C | 43.7% (inactive) |
| Cc1c(C=O)c2ccccn2c1C(=O)c1ccccc1Cl | 5.73% (inactive) |
| Clc1ccc2nc(-c3ccc4c(c3)OCO4)cn2c1 | -2.92% (inactive) |
| COC(=O)c1ccc2nc(-c3ccc4c(c3)OCO4)cn2c1 | 7.59% (inactive) |
| Cc1c(/C(O)=C2/C(=O)C(=O)N(CCN3CCOCC3)C2c2ccccn2)cnn1-c1ccccc1 (stereo not given) | -7.18% (inactive) |
| CCc1cc(=O)oc2c(CNCc3c(F)cccc3Cl)c(O)ccc12 | 2.48% (inactive) |
| COc1ccccc1C(=O)NC(=O)CSc1nnc(N)s1 | -1.07% (inactive) |
| CS(=O)(=O)c1ccc(Sc2nc3ccccc3s2)c([N+](=O)[O-])c1 | -4.39% (inactive) |
| COc1ccc(-c2nc(CS(=O)CC(=O)NCc3ccc(Cl)cc3)c(C)o2)cc1 (stereo not given) | 6.15% (inactive) |
| COc1ccc(S(=O)(=O)NCCc2csc(-c3cccnc3)n2)cc1 | 1.59% (inactive) |
| Cc1cccc(Cn2cc(SCC(=O)Nc3nccs3)c3ccccc32)c1 | 8.72% (inactive) |
| O=C1/C(=C/c2cccnc2)SC(=S)N1Cc1ccco1 | 5.5% (inactive) |
| CCOc1ccc(-c2nc(CSCC(=O)NCc3ccco3)c(C)o2)cc1 | 4.12% (inactive) |
| CCOC(=O)c1ccc(NC(=S)N2CCSC2c2ccc(OC)cc2)cc1 (stereo not given) | 8.51% (inactive) |
| Cc1ccc(C(=O)NCCc2cccs2)cc1 | -6.71% (inactive) |
| Cc1ccc(/C=C/C(=O)C2C(=O)c3ccccc3C2=O)cc1 | 3.89% (inactive) |
| Cc1cc(C)n(C2CCCCC2OC(=O)c2ccccc2F)n1 (stereo not given) | 7.27% (inactive) |
| CNC(=S)Nc1ccc2nc(C)c(C)nc2c1 | 1.31% (inactive) |
| Cc1cc(=O)[nH]c(N=N/C(=N/Nc2ccccc2C)c2ccccc2)n1 | 0.611% (inactive) |

| SMILES | activity change, negative = cytotoxicity |
| --- | --- |
| O=C(Nc1ccc(Br)cc1)C1CC(O)CN1C(=O)OCc1ccccc1 (stereo not given) | 6.89% (inactive) |
| O=C(O)CCc1nc(-c2ccc(Cl)cc2)no1 | 12.4% (inactive) |
| Cn1c(-c2ccccc2)cnc1SCC(=O)N1CCCCC1 | 3.75% (inactive) |
| NC(=O)c1sc2nc3c(c(-c4cccs4)c2c1N)CCCCC3 | -1.65% (inactive) |
| O=C(N/N=C/c1cccnc1)c1cc(-c2cccs2)nc2ccccc12 | -0.968% (inactive) |
| O=C(CN1C(=O)c2ccccc2C1=O)NNC1=NS(=O)(=O)c2ccccc21 | 6.87% (inactive) |
| COc1ccc(-n2nc(C(=O)c3cccs3)cc(-c3nc4ccccc4[nH]3)c2=N)cc1 | -3.71% (inactive) |
| O=C(Nc1nnc(N2CCCCCC2)s1)c1cc(-c2ccc(Br)cc2)on1 | 4.97% (inactive) |
| Cc1ccccc1N(C(=O)c1snc(C(N)=O)c1N)C(C(=O)NC1CCCCC1)c1ccc(O)cc1 (stereo not given) | 1.86% (inactive) |
| Cc1cc(NC(=O)c2ccc3c(c2)OCCO3)no1 | 7.18% (inactive) |
| CSc1nc2cc3c(cc2n1C(=O)c1ccc(C)cc1)OCCO3 | 1.34% (inactive) |
| C/C(=N\Nc1ccc(C(F)(F)F)cc1[N+](=O)[O-])C(C)C | 0.008% (inactive) |
| Nc1ccccc1SC1CC(=O)N(c2ccccc2Cl)C1=O (stereo not given) | -4.97% (inactive) |
| Cc1cccc(Nc2nc(Cl)ncc2F)c1C | 10.1% (inactive) |
| Cc1ccnc(SCCn2c(N3CCN(c4ccccc4)CC3)nc3c2c(=O)[nH]c(=O)n3C)n1 | 17.5% (inactive) |
| O=C(NCCCN1CCCCC1)c1ccc2c(c1)NC(=O)c1ccccc1S2 | 7.92% (inactive) |
| COc1ccc(-c2cc3nc(-c4ccccc4)cc(N4CCCC(O)C4)n3n2)cc1 (stereo not given) | 14.7% (inactive) |
| O=C(N/C(=C/c1ccc(Br)cc1)C(=O)N1CCOCC1)c1ccc(Br)o1 | 7.11% (inactive) |
| COc1cccc(-c2nc(NCc3ccccc3)c3ccccc3n2)c1O | 3.06% (inactive) |
| O=C(NCCc1ccccc1)c1ccc2nccnc2c1 | 1.28% (inactive) |
| O=C(Nc1ccc(Cl)c(Cl)c1)Nc1nc(-c2ccccc2)cs1 | 0.564% (inactive) |
| CCc1ccccc1N(CC(=O)NCc1ccco1)C(=O)c1snc(C(N)=O)c1N | 9.6% (inactive) |
